The campaign covered roughly 5,500 compounds. About 2,000 (36%) were called active. Inconclusive results (about 18%) are left out. Cut-off read from the data, not from the text of the source: active = normalized growth mostly below about 0.91 (no sharp cut-off); inconclusive = no clear call, values can overlap the other calls; inactive = mostly above about 0.92. The list shows a part of the results.
Experiment: chemical genetic growth profiling, strain panel (AID 1159580);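 note: tested at 20 µM; growth read once vehicle control cultures reached saturation at 30 °C; 1 = growth at the plate median or of vehicle wells; lower values mean less growth of the strain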
Conditions: S. cerevisiae deletion strains, growth OD

Measured: normalized growth

C/C=C\C1=C(C(=O)O)N2C(=O)C(NC(=O)C(N)c3ccc(O)cc3)C2SC1 (centres undefined)
inactive: locus YAL021C, strain ccr4, hits give low values 0.983 | locus YAL026C, strain drs2, hits give low values 1.01 | locus YAL030W, strain snc1, hits give low values 1 | locus YBL061C, strain skt5, hits give low values 1.02 | locus YBR009C, strain hhf1, hits give low values 1.01 | locus YBR023C, strain chs3, hits give low values 1.01 | locus YBR171W, strain sec66, hits give low values 1.01 | locus YBR231C, strain swc5, hits give low values 1.01 | locus YBR279W, strain paf1, hits give low values 1 | locus YCL011C, strain gbp2, hits give low values 1 | locus YCL016C, strain dcc1, hits give low values 1 | locus YCL061C, strain MRC1, hits give low values 1 | locus YCL069W, strain vba3, hits give low values 1.01 | locus YCR088W, strain abp1, hits give low values 1.01 | locus YDL005C, strain med2, hits give low values 1 | locus YDL040C, strain nat1, hits give low values 1.01 | locus YDR001C, strain nth1, hits give low values 1.01 | locus YDR069C, strain doa4, hits give low values 0.995 | locus YDR137W, strain rgp1, hits give low values 1.01 | locus YDR159W, strain sac3, hits give low values 0.987 | locus YDR195W, strain ref2 0.978 | locus YDR297W, strain sur2, hits give low values 1 | locus YDR334W, strain swr1, hits give low values 1.01 | locus YDR335W, strain msn5, hits give low values 1.01 | locus YDR392W, strain spt3, hits give low values 0.991 | locus YEL003W, strain gim4, hits give low values 1 | locus YEL037C, strain rad23, hits give low values 1.01 | locus YEL061C, strain CIN8 (second series), hits give low values 1 | locus YER015W, strain faa2, hits give low values 1 | locus YER016W, strain bim1, hits give low values 1.01 | locus YER111C, strain swi4, hits give low values 0.996 | locus YER155C, strain BEM2 (second series), hits give low values 1.01 | locus YFR010W, strain ubp6, hits give low values 1.02 | locus YGL167C, strain pmr1, hits give low values 1.01 | locus YGL173C, strain kem1, hits give low values 1 | locus YGL227W, strain vid30, hits give low values 1.01 | locus YGL240W, strain doc1, hits give low values 0.988 | locus YGL253W, strain hxk2, hits give low values 1.01 | locus YHR013C, strain ard1, hits give low values 0.997 | locus YHR027C, strain rpn1, hits give low values 0.993 | locus YHR030C, strain SLT2, hits give low values 1.02 | locus YHR079C, strain IRE1, hits give low values 1.04 | locus YHR142W, strain chs7, hits give low values 1.03 | locus YJL092W, strain hpr5, hits give low values 1.01 | locus YJL095W, strain BCK1 (second series), hits give low values 0.998 | locus YJL095W, strain BCK1, hits give low values 0.997 | locus YJL115W, strain asf1, hits give low values 0.999 | locus YJL129C, strain trk1, hits give low values 1.02 | locus YJL154C, strain vps35, hits give low values 1.01 | locus YJL164C, strain tpk1, hits give low values 1.02 | locus YJL166W, strain qcr8, hits give low values 1 | locus YJR066W, strain TOR1, hits give low values 0.982 | locus YKL160W, strain elf1, hits give low values 1 | locus YKR026C, strain gcn3, hits give low values 1 | locus YKR091W, strain srl3, hits give low values 1 | locus YLL001W, strain dnm1, hits give low values 1.01 | locus YLL026W, hits give low values 0.999 | locus YLL041C, strain sdh2, hits give low values 1.03 | locus YLR027C, strain aat2, hits give low values 1.01 | locus YLR113W, strain HOG1, hits give low values 0.957 | locus YLR221C, strain rsa3, hits give low values 1 | locus YLR258W, strain gsy2, hits give low values 1.02 | locus YLR262C, strain YPT6 (second series), hits give low values 1.01 | locus YLR320W, strain mms22, hits give low values 1.02 | locus YLR342W, strain FKS1, hits give low values 1 | locus YLR357W, strain rsc2, hits give low values 1.01 | locus YLR370C, strain arc18, hits give low values 1.02 | locus YLR384C, strain iki3, hits give low values 1.02 | locus YML120C, strain ndi1, hits give low values 1.02 | locus YMR058W, strain fet3, hits give low values 1.01 | locus YMR125W, strain sto1, hits give low values 1.02 | locus YMR129W, hits give low values 1.01 | locus YMR205C, strain PFK2, hits give low values 1.02 | locus YMR231W, strain pep5, hits give low values 1 | locus YNL071W, strain lat1, hits give low values 1.01 | locus YNL183C, strain NPR1, hits give low values 0.959 | locus YNL209W, strain ssb2, hits give low values 0.997 | locus YNL248C, strain rpa49, hits give low values 1.02 | locus YNL322C, strain KRE1 (second series), hits give low values 0.994 | locus YNR049C, strain mso1, hits give low values 1.03 | locus YOR001W, strain rrp6, hits give low values 1.02 | locus YOR070C, strain gyp1, hits give low values 1.01 | locus YOR080W, strain dia2, hits give low values 1.01 | locus YOR083W, strain WHI5, hits give low values 1.01 | locus YOR106W, strain vam3, hits give low values 0.997 | locus YOR231W, strain MKK1, hits give low values 1.01 | locus YOR265W, strain rbl2, hits give low values 1.02 | locus YOR270C, strain vph1, hits give low values 1.04 | locus YOR290C, strain snf2, hits give low values 1 | locus YPL051W, strain arl3, hits give low values 1.01 | locus YPL078C, strain atp4, hits give low values 1.02 | locus YPL106C, strain sse1, hits give low values 1 | locus YPL240C, strain hsp82, hits give low values 1.01 | locus YPL256C, strain CLN2, hits give low values 1.04
